Not all results are given here.
aSyn UTR act: Activators via SNCA 5'UTR binding, MLPCN. alpha-synuclein 5'UTR reporter, activators screen. activity score, % (tested at 7.5 µM), hits read low. 300,000 compounds, 7.1% hits; in the data active = activity score below about -60%
Starred values were filed as active, the others as inactive.

SMILES | aSyn UTR act
CC1(C)C=Cc2cc3ccc(=O)oc3cc2O1 | -111*
CC1CN(C(=O)Nc2ccc3snnc3c2)c2ccccc21 (stereo unspecified) | -67*
CC(C)c1ccc(OCc2ccc(C(=O)N(C)C)o2)cc1 | -171*
N#Cc1ccccc1COc1ccc(/C=C/C(=O)O)cc1 | 71
CSc1cccc(NC(=O)Nc2ccc(Cl)cc2)c1 | -97*
O=C(c1ccco1)N1CCC(c2ccccc2)C1 (stereo unspecified) | -109*
N/C(=N\OC(=O)COc1ccccc1)c1ccncc1 | -82*
COc1ccc(/C(C#N)=C/c2cccnc2)cc1 | -71*
O=C(Nc1nc2ccccc2[nH]1)C12CC3CC(CC(C3)C1)C2 | -181*
Cc1ccc(SCC(=O)N2CCc3ccccc32)cc1 | -171*
COc1cccc(C(=O)Nc2ccc(C(=O)c3ccccc3)cc2)c1 | -94*
Cc1cc(C)c2cc(C#N)c(N3CCCN(C(=S)NCCCN(C)C)CC3)nc2c1 | 96
FC(F)(F)c1cc(-c2ccco2)nc(NCCc2ccccc2)n1 | -92*
CCCN1C=CC(=C2C(=O)c3ccccc3C2=O)C=C1 | 132
CCn1c(SCc2ccc(OC)cc2)nnc1-c1ccncc1 | -106*
COc1ccccc1N1CCN(C(=O)C2c3ccccc3Oc3ccccc32)CC1 | 81
CCOC(=O)Nc1sc2c(c1C#N)CCC(C)C2 (stereo unspecified) | -161*
CC1CCc2c(sc(NC(=O)C3CCCO3)c2C#N)C1 (stereo unspecified) | -114*
COc1cccc2cc(-c3nc(-c4cccs4)cs3)c(=O)oc12 | -174*
CCCOc1ccc(/C=N/Nc2ccc(C(=O)O)cc2)c(OCCC)c1 | -109*
COc1ccc(NC(=O)c2cc3ccccc3[nH]2)cc1 | -228*
Cc1ccc(S(=O)(=O)NC(=O)Nc2ccc(N(C)C)cc2)cc1 | -111*
COc1cccc(NC(=S)Nc2ccc(Br)cc2Cl)c1 | -93*
Cc1ccc(CSc2nnc(-c3ccco3)o2)cc1 | -154*
N=c1oc2ccccc2cc1-c1nc(-c2ccccc2)cs1 | -64*
SMILES | aSyn UTR act
Cc1ccc(-n2nnnc2SCC(=O)NC(=O)Nc2ccc3c(c2)OCCO3)cc1 | -160*
COc1cc(OC)c(C(=O)Nc2ccc3ccccc3c2)cc1OC | -232*
Cn1ncc2cc(NC(=S)NC(=O)c3ccccc3)ccc21 | -201*
COc1cccc(NC(=O)CN(C)C(=O)C2CCN(C(=O)c3ccccc3C)CC2)c1 | -97*
Cc1c(/C=C/C(=O)c2ccc(C(C)C)cc2)cnn1C | -92*
O=C(/C=C/c1cccc([N+](=O)[O-])c1)Nc1ccc(Cl)cn1 | -92*
CC1CCN(c2nc3ccc(C(=O)NCCCN4CCCCC4)cc3s2)CC1 | -282*
CCCCCCCn1ccc(=N)cc1 | 56
Cc1ccnc(Nc2nc(-c3ccc(Cl)cc3)cs2)c1 | -163*
Clc1ccc(-n2ncc3c(NCc4ccc5c(c4)OCO5)ncnc32)cc1 | -81*
CCN(CC)S(=O)(=O)c1cc(OC)ccc1N=Nc1ccc(O)c2ncccc12 | 59
Cc1ccsc1CN(C)C(=O)CCc1nnc(COc2ccccc2)o1 | -62*
O=C(NNC(=O)c1ccccc1O)c1ccco1 | -82*
COc1ccc(-c2csc(NC(=S)NC(=O)/C=C/c3ccco3)n2)cc1Br | 91
Cc1cccc(NC(=O)Nc2cccc(C#N)c2)n1 | -170*
CN(c1cccc(NC(=O)c2ccc(C(C)(C)C)cc2)c1)S(C)(=O)=O | -174*
C/C(N)=C(/C#N)C(=O)COC(=O)c1cc(C)n(-c2ccc(F)cc2)c1C | -109*
Cc1ccc(Cl)c2sc(NC(=O)C3=COCCO3)nc12 | -79*
Cc1ccccc1S(=O)(=O)Nc1nc2ccccc2nc1N1CCc2ccccc2C1 | -108*
O=C(Nc1cccnc1)Nc1ccccc1Cl | -72*
Cc1ccc(NCCC(=O)c2cccc([N+](=O)[O-])c2)cc1 | -151*
Cn1c(C(=O)NCCC2=CCCCC2)cc2c(=O)n3ccccc3nc21 | -70*
Cn1c(/C=C/c2ccc(Br)cc2)c([N+](=O)[O-])c(=O)n(C)c1=O | -199*
CN(C(=O)C1CCC(=O)N(Cc2cccc(F)c2)C1)C1CCCCC1 (stereo unspecified) | -126*
CC(C)CCOc1ccc(C(=O)NCCC(=O)N2CCOCC2)cc1 | -82*
SMILES | aSyn UTR act
Cc1cc(NC(=O)CSc2nc3ccccc3c(=O)n2C2CCCC2)no1 | 86
Cc1ccc(O)c(-c2cc(-c3ccc(F)cc3)no2)c1 | -109*
Cc1ccc(/C=C/C(=O)Nc2cccc3cccnc23)o1 | -132*
S=C(c1ccc(-c2ccc(Cl)cc2Cl)o1)N1CCCCC1 | -208*
CSc1ccc(COC(=O)c2cc([N+](=O)[O-])ccc2N2CCOCC2)cc1 | 67
Cc1c(C(=O)NC2CCC(C)CC2)oc2ccccc12 (stereo unspecified) | -143*
O=C(CN1CCCC1)Nc1ccc(-c2nc3cc(NC(=O)CN4CCCC4)ccc3o2)cc1 | -119*
Cc1onc(-c2c(F)cccc2Cl)c1C(=O)O/N=C(\N)c1ccc([N+](=O)[O-])o1 | -80*
